# According to PubChem BioAssay (NCATS):
# Inconclusive results are not listed. Active and inactive are the calls of the source. Calls follow the shape of the dose curve; as a rule, active = well fitted cell-killing curve with a large enough effect; inconclusive = small, poorly fitted or top-dose-only effect, or effect the other way; inactive = flat fitted curve, though single readings scatter.
# Test system: HeLa
# Assay: Primary qHTS to identify gynecologic anti-cancer compounds using libraries of approved drugs and bioactive compounds (AID 1345084); also: nearly all actives have a fitted effect of over 55% in size
# Details: Gynecologic cancer cell panel viability, ATPlite luminescence, 48 h; series mostly up to 57.5 µM; activity change, negative = cytotoxicity: at the top concentration
# In short: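 48 h compound exposure at 37 C, 5% CO2; five-point qHTS. ATPlite luminescence readout of cell ATP.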
# % is scaled to controls: 0 for no effect and ±100 for the full control effect.
row,Structure (SMILES),"activity change, negative = cytotoxicity"
1,C=C1C(=O)O[C@@H]2CC(C)=C([C@@H](C)CCCO)[C@@H](OC(=O)C(C)C)[C@H]12,-12.2% [at 38.5 µM] (inactive)
2,OCC(Cc1ccccc1)Nc1nc(Oc2ccc3c(c2)CCC3)nc2c1ncn2Cc1ccc(-c2ccccc2)cc1 (configuration not stated),-25.5% (inactive)
3,Cc1cc2nc(NCCCO)n(CC(=O)c3cc(C(C)(C)C)c(O)c(C(C)(C)C)c3)c2cc1C,-13.2% (inactive)
4,CC1(C)CC23[C@@H]4CC(=O)[C@@H]2COC(=O)[C@@H]3CC[C@H]41,4.57% (inactive)
5,CC[C@H](CO)Nc1nc(Nc2cccc(-c3ccccn3)c2)c2ncn(C(C)C)c2n1,1.74% (inactive)
6,Cc1ccccc1C(=O)Nc1ccc(C(=O)N2CCC[C@@H](O)c3cc(Cl)ccc32)c(C)c1,-5.84% (inactive)
7,CCCCn1c(-c2ccccc2)nc(-c2ccccc2)c1CN(Cc1ccc2c(c1)OCO2)Cc1ccc2c(c1)OCO2,0.189% (inactive)
8,CCOC(=O)c1cccc(CNc2ccc(N(C)C(=O)Nc3ccccc3)cc2)c1,-20.5% (inactive)
9,O=C(NC(NC(=S)Nc1ccc(F)c([N+](=O)[O-])c1)C(Cl)(Cl)Cl)C(c1ccccc1)c1ccccc1 (configuration not stated),0.0288% [at 25.3 µM] (inactive)
10,OCC(CO)(CO)NCC(O)Cn1c2ccc(Cl)cc2c2cc(Cl)ccc21 (configuration not stated),3.76% (inactive)
11,COCCOCCOc1ccc(C2=N[C@@](C)(C(=O)O)CS2)c(O)c1,-1.64% (inactive)
12,CC(=O)C1=C(O)C2c3c[nH]c4cccc(c34)CC2C(C)(C)N(C)C1=O (configuration not stated),-12.1% (inactive)
13,CC(C)N(CCCNC(=O)Nc1ccc(C(C)(C)C)cc1)C[C@H]1O[C@@H](n2cc(Br)c3c(N)ncnc32)[C@H](O)[C@@H]1O,3.72% (inactive)
14,O=[N+]([O-])c1ccc(-[n+]2nc(-c3ccccc3)nn2-c2ccc(I)cc2)cc1,0.456% (inactive)
15,CC(=O)N[C@@H](CC(=O)O)C(=O)N[C@@H](CCC(=O)O)C(=O)N[C@H](C(=O)N[C@@H](CC(=O)O)C(=O)Nc1ccc2c(C)cc(=O)oc2c1)C(C)C,0.565% (inactive)
16,CC1CCCC(SCC(O)C(=O)O)CC(=O)c2c(O)cc(O)cc2CC(=O)O1 (configuration not stated),-5.66% [at 25.3 µM] (inactive)
17,COc1ccccc1NC(=O)Nc1ccc2ccccc2c1,0.48% (inactive)
18,CN1CCN(C(=O)c2ccc(Nc3nccc(-c4cccs4)n3)cc2Cl)CC1,4.35% (inactive)
19,Cn1cc(-c2cnc3ccc4ccc(CS(=O)(=O)NCc5ccccn5)cc4c(=O)c3c2)cn1,-9.86% (inactive)
20,C=C(C)[C@@H]1CC[C@]2(C(=O)O)CC[C@]3(C)C(CCC4[C@@]5(C)C[C@@H](O)[C@H](O)C(C)(C)C5CC[C@]43C)C12 (some centres not stated),-2.55% [at 25.3 µM] (inactive)
21,CCN(CCCOc1ccc2c(Nc3cc(CC(=O)Nc4cccc(F)c4)[nH]n3)ncnc2c1)CCOP(=O)(O)O,-36.4% (inactive)
22,CCS(=O)(=O)N(Cc1cccnc1)c1cccc(-c2ccc(C#N)cc2)c1,-4.23% (inactive)
23,CC(C)CCC[C@@H](C)[C@H]1CC[C@H]2[C@@H]3CC=C4C[C@@H](OC(=O)NCCN(C)C)CC[C@]4(C)[C@H]3CC[C@]12C,6.08% (inactive)
24,O=C(NNc1ccccc1)c1ccncc1,0.936% (inactive)
25,CC(C)(C)c1ccc(CNC(=S)NCc2ccc(NS(C)(=O)=O)c(F)c2)cc1,-12.1% (inactive)
26,CNCc1ccc(C)c(NC(=O)c2ccc(Nc3nc(-c4ccccc4)c4ccccc4n3)cc2)c1,-1.46% (inactive)
27,CC1CCC(n2c3cnccc3c3cnc(Nc4ccc5c(n4)CCN(C(=O)CO)C5)nc32)CC1 (configuration not stated),14.9% (inactive)
